# Measurements published in PubChem BioAssay (NCATS).
# Records with an inconclusive call do not appear. The source made the active and inactive calls. Unless noted, calls come from the whole dose curve.
# Test: Cell Viability - BJ (AID 421);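 note: cells exposed to compound for 40 hours at 37 °C before readout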
# Settings: BJ fibroblast viability, qHTS
# How it was run: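 Cytotoxicity as drop in intracellular ATP (CellTiter-Glo, 20 min RT) after 40 hr compound exposure of BJ fibroblasts at 37 °C. Titrations scaled between DMSO and 100 uM tamoxifen, Hill-fitted for AC50.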
# Potency is the fitted concentration of half-maximal effect.
row,Compound,Potency
1,O=C(O)c1c(Cl)cccc1Cl,> 92 µM (inactive)
2,CC(=O)CC(C)C,> 92 µM (inactive)
3,NC(=O)/N=N/C(N)=O,> 92 µM (inactive)
4,O=C(Cl)c1cccc([N+](=O)[O-])c1,> 92 µM (inactive)
5,CCCCC(=O)N(C)C,> 92 µM (inactive)
6,CSCCC=O,> 92 µM (inactive)
7,CCCCC(C=O)CC (stereo not drawn),> 92 µM (inactive)
8,O=Cc1cccc(Br)c1,> 92 µM (inactive)
9,C=CCn1c(=O)n(CC=C)c(=O)n(CC=C)c1=O,> 92 µM (inactive)
10,CCOc1cc(OCC)c(C(C)=O)cc1OCC,> 92 µM (inactive)
11,CCC(C)=O,> 92 µM (inactive)
12,O=C1OC(=O)c2c(Cl)c(Cl)c(Cl)c(Cl)c21,> 92 µM (inactive)
13,CC=O,> 92 µM (inactive)
14,CCOc1ccccc1N,> 92 µM (inactive)
15,Cc1ccc(C(C)(C)C)cc1,> 92 µM (inactive)
16,CC(N)CN (stereo not drawn),> 92 µM (inactive)
17,O=C1CCC(=O)O1,> 92 µM (inactive)
18,O=[N+]([O-])c1ccc(NCCO)c(OCCO)c1,> 92 µM (inactive)
19,ClCCl,> 92 µM (inactive)
20,Cc1ccc(C)o1,> 92 µM (inactive)

row,Compound,Potency
1,NC(=S)NNC(N)=S,> 92 µM (inactive)
2,Clc1ccc(Cl)c(Cl)c1Cl,> 92 µM (inactive)
3,O=C(Cl)c1ccccc1[N+](=O)[O-],> 92 µM (inactive)
4,Nc1cccc(N)c1,> 92 µM (inactive)
5,CC(C)=C1CCC(C)CC1=O (stereo not drawn),> 92 µM (inactive)
6,Nc1ccc(F)cc1F,> 92 µM (inactive)
7,COC(=O)CCC(=O)OC,> 92 µM (inactive)
8,CCc1ccccc1,> 92 µM (inactive)
9,CC(=O)OCCC(C)C,> 92 µM (inactive)
10,C[C@@H]1CC2(OC3C[C@@]4(C)C5=CC[C@H]6C(C)(C)C(O[C@@H]7OC[C@@H](O)[C@H](O)[C@H]7O)CC[C@@]67C[C@@]57CC[C@]4(C)C31)OC(O)C1(C)OC21 (stereo partly drawn),> 92 µM (inactive)
11,CC(=O)Nc1ccc(N)cc1,> 92 µM (inactive)
12,CN(C)c1cccc(O)c1,> 92 µM (inactive)
13,Nc1ccccc1S(=O)(=O)O,> 92 µM (inactive)
14,C=CCOC(=O)CCCCCCCC,> 92 µM (inactive)
15,CC(=O)CCc1ccccc1,> 92 µM (inactive)
16,c1ccsc1,> 92 µM (inactive)
17,NC(=O)c1ccccc1[N+](=O)[O-],> 92 µM (inactive)
18,O=C(O)/C=C/C(=O)O,> 92 µM (inactive)
19,O=C(O)c1ccc(CO)o1,> 92 µM (inactive)

# Test: Cell Viability - Jurkat (AID 426;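 active = dose-dependent loss of cell ATP signal giving a full or clear fitted curve, ranked by lower potency value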)
# Settings: qHTS
# How it was run: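 Jurkat (clone E6-1, human T-cell leukemia) cells, 5000/well in complete medium, were exposed to compound for 40 hr at 37 °C. Viability was read as intracellular ATP by CellTiter-Glo luminescence; AC50 came from Hill fits of concentration-response data.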
row,Compound,Potency
1,O=C(O)c1c(Cl)cccc1Cl,> 92 µM (inactive)
2,CC(=O)CC(C)C,> 92 µM (inactive)
3,NC(=O)/N=N/C(N)=O,> 92 µM (inactive)
4,O=C(Cl)c1cccc([N+](=O)[O-])c1,> 92 µM (inactive)
5,CCCCC(=O)N(C)C,> 92 µM (inactive)
6,CSCCC=O,> 92 µM (inactive)
7,CCCCC(C=O)CC (stereo not drawn),> 92 µM (inactive)
8,O=Cc1cccc(Br)c1,> 92 µM (inactive)
9,C=CCn1c(=O)n(CC=C)c(=O)n(CC=C)c1=O,> 92 µM (inactive)
10,CCOc1cc(OCC)c(C(C)=O)cc1OCC,> 92 µM (inactive)
11,CCC(C)=O,> 92 µM (inactive)
12,O=C1OC(=O)c2c(Cl)c(Cl)c(Cl)c(Cl)c21,> 92 µM (inactive)
13,CC=O,> 92 µM (inactive)
14,CCOc1ccccc1N,> 92 µM (inactive)
15,Cc1ccc(C(C)(C)C)cc1,> 92 µM (inactive)
16,CC(N)CN (stereo not drawn),> 92 µM (inactive)
17,O=C1CCC(=O)O1,> 92 µM (inactive)
18,O=[N+]([O-])c1ccc(NCCO)c(OCCO)c1,> 92 µM (inactive)
19,ClCCl,> 92 µM (inactive)
20,Cc1ccc(C)o1,> 92 µM (inactive)

row,Compound,Potency
1,NC(=S)NNC(N)=S,> 92 µM (inactive)
2,Clc1ccc(Cl)c(Cl)c1Cl,> 92 µM (inactive)
3,O=C(Cl)c1ccccc1[N+](=O)[O-],> 92 µM (inactive)
4,Nc1cccc(N)c1,> 92 µM (inactive)
5,CC(C)=C1CCC(C)CC1=O (stereo not drawn),> 92 µM (inactive)
6,Nc1ccc(F)cc1F,> 92 µM (inactive)
7,COC(=O)CCC(=O)OC,> 92 µM (inactive)
8,CCc1ccccc1,> 92 µM (inactive)
9,CC(=O)OCCC(C)C,> 92 µM (inactive)
10,C[C@@H]1CC2(OC3C[C@@]4(C)C5=CC[C@H]6C(C)(C)C(O[C@@H]7OC[C@@H](O)[C@H](O)[C@H]7O)CC[C@@]67C[C@@]57CC[C@]4(C)C31)OC(O)C1(C)OC21 (stereo partly drawn),> 92 µM (inactive)
11,CC(=O)Nc1ccc(N)cc1,> 92 µM (inactive)
12,CN(C)c1cccc(O)c1,> 92 µM (inactive)
13,Nc1ccccc1S(=O)(=O)O,> 92 µM (inactive)
14,C=CCOC(=O)CCCCCCCC,> 92 µM (inactive)
15,CC(=O)CCc1ccccc1,> 92 µM (inactive)
16,c1ccsc1,> 92 µM (inactive)
17,NC(=O)c1ccccc1[N+](=O)[O-],> 92 µM (inactive)
18,O=C(O)/C=C/C(=O)O,> 92 µM (inactive)
19,O=C(O)c1ccc(CO)o1,> 92 µM (inactive)
